# From PubChem BioAssay
# TbPYK inhibitor – blocks Trypanosoma brucei pyruvate kinase. Q57TT1. TbPYK enzyme, Kinase-Glo Plus ATP luminescence, 45 min. Potency, µM (top dose mostly 76.8 µM), for the others: at the highest dose activity, negative = inhibition, most hits filed as inhibitors. 410,000 compounds, 0.12% hits. AID 624173; note: potency is the fitted concentration of half-maximal effect; % is set by controls: 0 for no effect and ±100 for the full control effect; nearly all actives have a fitted effect of over 50% in size
#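 Luminescence from Kinase-Glo Plus, added after a 45-minute room-temperature reaction, served as the end-point read-out. The enzyme and substrate were preincubated with compound before ADP (130 uM final) initiated turnover. Concentration-effect curves came from normalized qHTS data.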
# FBPA Giardia inh – blocks Giardia fructose-bisphosphate aldolase activity; 290,000 compounds, 0.71% hits; purified Giardia FBPA; AID 2451; A8B2U2; Potency, µM (doses to about 59.6 µM), for the others: at the top dose activity, negative = inhibition, hits mostly inhibitors; note: potency is the fitted concentration of half-maximal effect; % is set by controls: 0 for no effect and ±100 for the full control effect; nearly all actives have a fitted effect of over 55% in size
# Target sequence (A8B2U2 whole entry, looked up): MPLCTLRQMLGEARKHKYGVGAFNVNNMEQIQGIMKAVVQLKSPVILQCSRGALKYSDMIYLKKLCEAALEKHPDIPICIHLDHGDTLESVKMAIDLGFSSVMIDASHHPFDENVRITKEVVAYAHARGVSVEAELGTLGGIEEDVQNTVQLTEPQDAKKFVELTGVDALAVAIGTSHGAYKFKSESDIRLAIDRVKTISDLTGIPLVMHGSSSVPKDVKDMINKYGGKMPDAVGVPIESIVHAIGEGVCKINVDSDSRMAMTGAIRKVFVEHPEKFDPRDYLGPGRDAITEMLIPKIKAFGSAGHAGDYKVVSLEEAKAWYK
#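 Giardia FBPA (40 nM reagent) was preincubated 10 min at RT with compound (up to 57.5 uM final), then substrate plus GAPDH/TPI/NAD/arsenate coupling system with diaphorase/resazurin was added; resorufin fluorescence (525/598 nm) was read after 20 min.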
# RE007 growth inh – less growth of the S. pombe RE007 Vpr strain | S. pombe RE007 Vpr strain, BacTiter-Glo ATP luminescence, 24 h | Potency, µM (titrated, usually from 92.2 µM), for inactives: top-dose activity change, negative = less growth, most hits filed as inhibitors | 360,000 compounds, 0.21% hits | AID 651644; active = well fitted falling curve with a large enough effect; inconclusive = small, poorly fitted or top-dose-only effect; inactive = no such curve, though single readings can be large or run the other way; note: potency is the fitted concentration of half-maximal effect; % is set by controls: 0 for no effect and ±100 for the full control effect; nearly all actives have a fitted effect of over 50% in size
#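 Fission yeast RE007 carrying one integrated HIV-1 vpr copy, seeded at OD 0.01 in PMG+AL medium with 23 nL pinned compound. Grown 24 h at 30 degrees; viability read by BacTiter-Glo luminescence after 5 min.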
# Cycloheximide cs – counter-screen hit for Shiga toxin inhibitors, cycloheximide; max response, %; cell reporter, cycloheximide protein synthesis inhibition counterscreen; 300,000 compounds, 12% hits; in the data active = max response mostly above about 13%, no sharp cut-off; inactive = mostly below about 14%; note: read at 38.3 µM for the half of the compounds with a filed dose; 0% is about no effect
# LmPK inhibitor – inhibitors of Leishmania mexicana pyruvate kinase; Q27686; purified LmPK, Kinase-Glo ATP luminescence, 1 h; Potency, µM (highest dose often 57.5 µM), for the others: top-dose activity change, negative = inhibition, usual class: inhibitors; 290,000 compounds, 0.37% hits; AID 1721; note: potency is the fitted concentration of half-maximal effect; % is set by controls: 0 for no effect and ±100 for the full control effect
#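 Kinase-Glo luminescence read after 1 h RT reaction of 0.1 nM LmPK with 0.5 mM PEP and 0.1 mM ADP. Activity scaled between uninhibited and enzyme-free controls.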
# Shiga inhibitor – inhibitors of Shiga toxin in Vero cells | Vero cells, Shiga toxin protein synthesis inhibition reporter | inhibition, % at 38.7 µM | 290,000 compounds, 9.2% hits; in the data active = inhibition mostly above about 28%, no sharp cut-off; inactive = mostly below about 43%; note: 0% is about no effect
# * hit, by the source's call; ? = inconclusive; . = no result shown; [ ] = remark or other dose. The full list was thinned out, with hits kept by preference. Unless noted, calls come from the whole dose curve; as a rule, active = well fitted curve in the direction sought with a large enough effect; inconclusive = small, poorly fitted or top-dose-only effect, or another doubt; inactive = no such curve, though single readings can be large; an effect the other way counts as inactive or inconclusive.
SMILES,TbPYK inhibitor,FBPA Giardia inh,RE007 growth inh,Cycloheximide cs,LmPK inhibitor,Shiga inhibitor
O=C(/C=C/c1ccco1)NC1=NCCS1,-6%,-20%,-1%,61*,-11%,43*
Cc1ccccc1C(=O)Nc1sc2c(c1C(=O)N1CCCCC1)CCC(C)C2 (configuration not stated),-1%,.,.,.,.,.
CCN(CC)S(=O)(=O)c1ccc2c(c1)N(CC(=O)N1CCN(c3cccc(OC)c3)CC1)C(=O)CO2,6%,.,.,.,.,.
CCCC(=O)Nc1cc2nn(-c3ccc(OC)cc3)nc2cc1C,0%,.,.,.,.,.
COc1ccc(C(=O)Nc2ccc(O)c3ccccc23)cc1,-6%,.,-14%,.,.,.
O=C(Nc1cc([N+](=O)[O-])ccc1N1CCCC1)c1cccs1,2%,.,-19%,-3,-4%,7
C/C(=N/NC(=O)c1ccccc1)C(=O)O,7%,-19%,5%,42*,?,74*
COc1ccc(CCCC(=O)N/N=C/c2ccc(C)cc2)cc1,1%,-12%,2%,21,-5%,32
COC(=O)c1ccc(-c2ccc(Cl)cc2)nc1C,-4%,0%,.,95*,-14%,37*
Cc1cccc(CNC(=O)c2ccc3nc(Cc4ccccc4F)oc3c2)n1,0%,.,-8%,58*,-9%,111*
Cc1ccccc1CNC(=O)Cc1cccs1,-3%,8%,-25%,44*,12%,50*
Cc1ccc(NC(=S)Nc2ccc3nc(-c4ccccn4)c(-c4ccccn4)nc3c2)cc1C,1%,1.3µM*,-4%,16*,2%,40
Cc1cccc(NC(=O)c2ccc3nc(CCc4ccccc4)oc3c2)c1C,-2%,.,.,.,.,.
COc1ccc(CC(=O)NNc2ncnc3c2cnn3-c2ccccc2)cc1,-11%,9%,9%,-3,1%,17
CCc1cccc(NC2c3ccccc3C(=O)N2c2ccc(C)cn2)c1 (configuration not stated),-9%,0%,2%,41,3%,90*
CCc1ccc(OCC(=O)N(Cc2ccc(C(C)C)cc2)C2CCS(=O)(=O)C2)cc1 (configuration not stated),8%,.,.,.,.,.
COc1ccc(C2C=C(c3ccccc3)Nc3nc(NC(=O)/C=C/c4ccc(Cl)cc4)nn32)cc1 (configuration not stated),4%,.,.,.,.,.
O=C(COCc1cc(-c2ccc(F)cc2)on1)Nc1cc(Cl)cc(Cl)c1,0%,.,.,.,.,.
CC(C)CC(=O)Nc1ccc(-c2nc3ccccc3c(=O)o2)cc1,-5%,-2%,-5%,-3,-3%,-4
COc1ccc(Cc2nc3ccc(C(=O)NCc4cccc(C)n4)cc3o2)cc1OC,5%,.,-10%,.,.,.
CCOc1ccc2c(c1)OC(c1ccc(C)cc1)(C(F)(F)F)NC2=O (configuration not stated),0%,?,-3%,27*,-5%,53*
O=C(NCc1ccncc1)Nc1ccc2c(c1)OCO2,-2%,-1%,-7%,26*,-1%,41*
Cc1cccc(N2CCN(C(=O)C3COc4ccccc4O3)CC2)c1C (configuration not stated),-3%,4%,-4%,24*,0%,52*
Cc1nc(-c2ccccc2)nc2sc(C(=O)c3ccc(F)cc3)c(N)c12,-2%,4%,18%,2,1%,-10
CC(=O)c1sc(N/N=C\c2ccccc2O)nc1C,-14%,-3%,-11%,30*,0%,40
SMILES,TbPYK inhibitor,FBPA Giardia inh,RE007 growth inh,Cycloheximide cs,LmPK inhibitor,Shiga inhibitor
N#C/C(=C\c1ccc(Sc2ccccc2)o1)c1nc2ccccc2[nH]1,-17%,2%,12%,41*,-7%,127*
CCOC(=O)c1sc(NC(=O)Nc2ccc(Cl)cc2)nc1C,-8%,1%,14%,43*,-2%,72*
Cc1nn(-c2ccccc2)c(C)c1C(=O)NCCc1ccccc1,1%,-2%,-6%,33*,0%,74*
CC(C)c1cc2c(c(O)c1O)[C@@]1(C(=O)O)CCCC(C)(C)[C@@H]1CC2,.,10µM*,.,4,.,11
CSc1ccccc1C(=O)C1CCCN(C(=O)CCc2cccnc2)C1 (configuration not stated),-4%,3%,-1%,24*,-4%,50
CNC(=O)c1sc(-c2ccccc2)nc1C,-5%,-1%,-9%,39*,9%,132*
Cn1c(=O)cc(OCC(=O)NCc2ccc(F)cc2Cl)c2ccccc21,-2%,.,.,.,.,.
O=C(N/N=C\c1cccc(Cl)c1)c1n[nH]c2c1CCCC2,-2%,-2%,5%,59*,0%,78*
COc1ccccc1-c1noc(-c2ccc(N3CCC(C)CC3)c([N+](=O)[O-])c2)n1,-1%,.,.,.,.,.
CCN1CCC2(CC1)Oc1c(OC)cccc1C1CC(c3cccnc3)=NN12 (configuration not stated),-8%,-1%,-15%,44*,-2%,55*
Cc1ccc(-n2nc3ccc(NC(=O)c4cccc([N+](=O)[O-])c4C)cc3n2)cc1,4%,0%,1%,28*,4%,52
CC(/C=C/c1ccccc1)=N/NC(=O)c1cccc(Br)c1,3%,0%,-11%,20*,2%,111
Cc1cc(Br)cc(C)c1NC(=O)c1sc2ncn(Cc3cccc(F)c3)c(=O)c2c1C,4%,.,.,.,.,.
COc1ccc(NC(=O)N2CCCC3(CCN(C(=O)c4cccn4C)CC3)C2)cc1,-4%,-3%,.,.,.,.
O=C1c2ccccc2C(Nc2ccc3c(c2)OCCO3)N1Cc1ccc2c(c1)OCO2 (configuration not stated),1%,-7%,7%,31*,4%,62*
Cc1cc(=O)oc2cc(NC(=O)CCOc3ccccc3)ccc12,0%,-1%,7%,19*,-5%,32*
CN1CCN(CC(=O)Nc2ccccc2C(F)(F)F)CC1,-11%,?,5%,7,-2%,4
Cc1ccc(NC(=O)CC2SCCNC2=O)cc1[N+](=O)[O-] (configuration not stated),1%,4%,-8%,16*,-1%,12
COc1cccc2sc(NC(=O)c3ccc(Br)s3)nc12,4%,0%,0%,32*,2%,72
Cc1ccc(NC(=O)c2cccs2)cc1[N+](=O)[O-],0%,-14%,-11%,36*,-3%,38*
COc1cc(O)c(C(=O)c2ccccc2)cc1O,.,3.5µM*,.,.,.,.
